High-throughput results as filed in PubChem BioAssay.
The list is not random: actives were taken first. Their share in the collection is about 4.5%.
ZTA counter – blocks Epstein-Barr virus ZTA, an EBNA-1 counter-screen; ZTA-DNA binding, fluorescence polarization; inhibition, % at 11 µM; 320,000 tested, 0.15% active; AID 2234; in the data active = inhibition above about 33%
Target sequence (P03206 whole entry, looked up): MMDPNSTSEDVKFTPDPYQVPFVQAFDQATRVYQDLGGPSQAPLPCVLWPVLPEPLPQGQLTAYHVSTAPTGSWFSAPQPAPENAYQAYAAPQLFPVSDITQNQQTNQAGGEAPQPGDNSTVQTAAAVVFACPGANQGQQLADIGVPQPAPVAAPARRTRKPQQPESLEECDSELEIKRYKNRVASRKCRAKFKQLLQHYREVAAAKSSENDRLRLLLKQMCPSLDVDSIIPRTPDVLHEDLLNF
NR3A LBD binder – binders of NR3A ligand-binding domain, primary screen, biophysical, differential scanning fluorimetry, uHTS. NR3A LBD differential scanning fluorimetry, Tm shift; 0% = protein alone, 100% = glycine-bound protein. Tm shift relative to glycine control, % at 25 µM. 340,000 tested, 2.5% active. AID 1259313, 2017;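 active = melting temperature shift of at least 10% of the positive control shift, at one fixed dose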
Rpn11 inh – Rpn11 (PSMD14) deubiquitinase inhibitors, primary screen, biochemical, fluorescence polarization, uHTS; human 26S proteasome, Ub4-pepOG fluorescence polarization; 20S core pre-blocked with epoxomicin; 26S proteasome non-ATPase regulatory subunit 14 (Homo sapiens), O00487; inhibition, % at 20 µM; 360,000 tested, 0.59% active; AID 588493, 2011;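 active = inhibition at 20 µM, scaled to each plate's controls, above about 33%, limit read from the data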
TPT1 inhibitor – Candida albicans TPT1 enzyme inhibitors, primary screen, biochemical, fluorescence polarization; tRNA 2'-phosphotransferase TPT1 (Candida albicans SC5314); recombinant caTPT1, FP RNA substrate dephosphorylation; inhibition, % at 5 µM; 300,000 tested, 0.81% active; AID 1962, 2009;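 active = inhibition above the mean of all tested compounds plus 3 SD, set per screening campaign, cut at about 24% in these data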
EBNA-1 inh – EBNA-1 DNA-binding inhibitors, primary screen, biochemical, fluorescence polarization; inhibition, % at 14.8 µM; 300,000 tested, 0.34% active; AID 1950, 2009; in the data active = inhibition above about 28%
dFosB activator – activators of delta FosB homodimer, primary screen, biochemical, fluorescence polarization, TAMRA-CDK5 oligo, single point. Protein FosB (Mus musculus), P13346. purified delta FosB; percent of positive-control signal above neutral wells. activation, % at 25 µM. 340,000 tested, 0.99% active. AID 493131, 2011;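 active = mean activation above about 17%, with every replicate also reaching it, limit read from the data, passing the limit was not always enough; inconclusive = only one of the two conditions met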
Target sequence (P13346 whole entry, looked up): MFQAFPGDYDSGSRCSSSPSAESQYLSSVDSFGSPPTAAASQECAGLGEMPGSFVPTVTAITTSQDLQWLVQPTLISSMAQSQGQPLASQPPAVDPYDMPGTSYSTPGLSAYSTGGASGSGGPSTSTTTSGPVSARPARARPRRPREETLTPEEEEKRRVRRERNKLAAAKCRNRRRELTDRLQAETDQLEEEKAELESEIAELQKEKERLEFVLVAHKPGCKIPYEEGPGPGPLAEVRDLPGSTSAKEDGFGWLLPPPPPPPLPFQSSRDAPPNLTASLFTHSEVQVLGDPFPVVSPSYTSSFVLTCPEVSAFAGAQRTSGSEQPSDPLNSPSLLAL
EBNA-1 confirm – EBNA-1 DNA-binding inhibitors, retest, confirmation, biochemical, fluorescence polarization, triplicate | shares compounds with EBNA-1 inh | Recombinant EBNA-1 DBD, Cy5-DNA fluorescence polarization | inhibition, % at 14.8 µM | 830 tested, 35% active | AID 2292, 2010;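 active = mean inhibition across replicates above a set limit taken from the earlier primary screen, cut at about 28% in these data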
ZTA DNA inh trip – EBV Zta DNA binding inhibitors, counter-screen for EBNA-1 inhibitor project, biochemical, fluorescence polarization, triplicate. shares compounds with EBNA-1 inh. AID 2328, 2010. inhibition, % at 11.1 µM. 830 tested, under 10 active. Zta-ZRE DNA binding, Cy5 fluorescence polarization;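 active = mean inhibition over triplicates above a set limit taken from the primary EBNA-1 screen, cut at about 37% in these data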;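 note: purified full length Zta protein with Cy5 labeled ZRE DNA probe; inhibitors lower polarization by freeing the labeled DNA probe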
A number is an active result.

Results for Cc1cc(C(=O)N2CCN(S(=O)(=O)c3ccc(C)c(C)c3)CC2)no1 ?
NR3A LBD binder: 52.7; Rpn11 inh: inactive; dFosB activator: inactive

What do the screens show for `CNC(=S)NNC(=O)c1sccc1OCc1cccc(C(F)(F)F)c1`?
ZTA counter: inactive; NR3A LBD binder: inactive; Rpn11 inh: inactive; TPT1 inhibitor: inactive; EBNA-1 inh: 35; dFosB activator: inactive; EBNA-1 confirm: 65; ZTA DNA inh trip: inactive

How did Cc1ccc2c(c1)[nH]c1c(=O)n(Cc3ccco3)cnc12 do in these assays?
ZTA counter: inactive; NR3A LBD binder: inactive; Rpn11 inh: inactive; TPT1 inhibitor: inactive; EBNA-1 inh: 70; dFosB activator: inactive; EBNA-1 confirm: 37; ZTA DNA inh trip: inactive

What do the screens show for `N#CCC(=N)N1CCN(c2cccc(Cl)c2)CC1`?
ZTA counter: inactive; NR3A LBD binder: 12; Rpn11 inh: inactive; TPT1 inhibitor: inactive; EBNA-1 inh: 45; dFosB activator: inactive; EBNA-1 confirm: inactive; ZTA DNA inh trip: inactive

How did Nc1nonc1-n1nnc(C(=O)N/N=C/c2cccc(Cl)c2)c1CN1CCCCCC1 do in these assays?
ZTA counter: inactive; NR3A LBD binder: inactive; Rpn11 inh: inactive; TPT1 inhibitor: inactive; EBNA-1 inh: inactive; dFosB activator: inactive

What do the screens show for `C[C@]12c3[nH]c4cc(-c5ccco5)ccc4c3CCN1C(=O)[C@@H](CC(=O)NCCCn1ccnc1)C[C@@H]2C(=O)N1CCOCC1`?
NR3A LBD binder: inactive; Rpn11 inh: inactive; dFosB activator: inactive

Results for Cc1cc(N2CCN(C)CC2)ccc1NC(=O)c1cccc(S(=O)(=O)N2CCc3ccccc3C2)c1 ?
ZTA counter: inactive; NR3A LBD binder: inactive; Rpn11 inh: inactive; TPT1 inhibitor: inactive; EBNA-1 inh: inactive; dFosB activator: inactive

What do the screens show for `COc1cccc(N(CC(=O)NC2CCCC2)C(=O)CCC(=O)Nc2cc(C)on2)c1`?
ZTA counter: inactive; NR3A LBD binder: inactive; Rpn11 inh: inactive; TPT1 inhibitor: inactive; EBNA-1 inh: inactive; dFosB activator: inactive

What do the screens show for `C=CCc1cc(Cl)ccc1OCCN1CC(C)OC(C)C1` (stereo not given)?
ZTA counter: inactive; NR3A LBD binder: inactive; Rpn11 inh: inactive; TPT1 inhibitor: inactive; EBNA-1 inh: inactive; dFosB activator: inactive

What do the screens show for `CCOc1ccc(NC(=O)c2ccc(C#CC(C)(C)O)cc2)cc1`?
ZTA counter: inactive; NR3A LBD binder: inactive; Rpn11 inh: inactive; TPT1 inhibitor: inactive; EBNA-1 inh: 30; dFosB activator: inactive; EBNA-1 confirm: inactive; ZTA DNA inh trip: inactive

What do the screens show for `COc1cc(C2C(C#N)=C(N)N(c3cccnc3)C3=C2C(=O)CC(C)(C)C3)ccc1O` (stereo not given)?
ZTA counter: inactive; NR3A LBD binder: inactive; Rpn11 inh: inactive; TPT1 inhibitor: inactive; EBNA-1 inh: inactive; dFosB activator: inactive

Results for CC(C)C(=O)Nc1ccc(C(=O)NNC(=O)CCCOc2ccc(Cl)cc2Cl)cc1 ?
ZTA counter: inactive; NR3A LBD binder: inactive; Rpn11 inh: inactive; TPT1 inhibitor: inactive; EBNA-1 inh: 36; dFosB activator: inactive; EBNA-1 confirm: inactive; ZTA DNA inh trip: inactive

Results for CCc1c(C)sc2nc(SCC(=O)Nc3cc(C)on3)n(CCOC)c(=O)c12 ?
ZTA counter: inactive; NR3A LBD binder: inactive; Rpn11 inh: inactive; TPT1 inhibitor: inactive; EBNA-1 inh: 34; dFosB activator: inactive; EBNA-1 confirm: inactive; ZTA DNA inh trip: inactive

Results for COc1ccc(Cc2c(C3CCCCC3)nc3c(C)cc(Br)cn23)c(C)c1 ?
Rpn11 inh: inactive

How did CCOC(=O)c1cnc(SCc2nc(N)nc(Nc3ccc(F)cc3)n2)nc1N do in these assays?
ZTA counter: inactive; NR3A LBD binder: inactive; Rpn11 inh: inactive; TPT1 inhibitor: inactive; EBNA-1 inh: 49; dFosB activator: inconclusive; EBNA-1 confirm: inactive; ZTA DNA inh trip: inactive

What do the screens show for `COc1cc2c(cc1OC)CN(CCC(C)c1ccc(Cl)cc1)CC2` (stereo not given)?
ZTA counter: inactive; NR3A LBD binder: inactive; Rpn11 inh: inactive; TPT1 inhibitor: inactive; EBNA-1 inh: inactive; dFosB activator: inactive

How did CCCNC(=O)c1ccc(N2CCC3(CC2)CC(c2ccccc2)=NO3)c(N)c1 do in these assays?
ZTA counter: inactive; NR3A LBD binder: inactive; Rpn11 inh: inactive; TPT1 inhibitor: inactive; EBNA-1 inh: 51; dFosB activator: inactive; EBNA-1 confirm: inactive; ZTA DNA inh trip: inactive

How did COc1ccc(-n2c(SCC(=O)NCC3CCCO3)nc3c([nH]c4ccccc43)c2=O)cc1 (stereo not given) do in these assays?
ZTA counter: inactive; NR3A LBD binder: inactive; Rpn11 inh: inactive; TPT1 inhibitor: inactive; EBNA-1 inh: 110; dFosB activator: inactive; EBNA-1 confirm: 123; ZTA DNA inh trip: inactive

What do the screens show for `COc1ccc(NC(=S)Nc2cc(-c3ccccc3)[nH]n2)cc1Cl`?
ZTA counter: inactive; NR3A LBD binder: 34; Rpn11 inh: inactive; TPT1 inhibitor: inactive; EBNA-1 inh: 36; dFosB activator: inactive; EBNA-1 confirm: inactive; ZTA DNA inh trip: inactive

What do the screens show for `FC(F)(F)c1cc(CCN2C(=S)NC[C@@H]2Cc2ccccc2)cc(C(F)(F)F)c1`?
ZTA counter: inactive; NR3A LBD binder: 13; Rpn11 inh: inactive; TPT1 inhibitor: inactive; EBNA-1 inh: inactive; dFosB activator: inactive

Results for COC(=O)CSc1nnc(-c2ccc(NS(=O)(=O)c3ccccc3)cc2)o1 ?
ZTA counter: inactive; NR3A LBD binder: inactive; Rpn11 inh: inactive; TPT1 inhibitor: inactive; EBNA-1 inh: inactive; dFosB activator: inactive

How did COCCn1cnnc1SCC(=O)Nc1cc(OC)c([N+](=O)[O-])cc1C do in these assays?
ZTA counter: inactive; NR3A LBD binder: inactive; Rpn11 inh: inactive; TPT1 inhibitor: inactive; EBNA-1 inh: active; dFosB activator: inactive; EBNA-1 confirm: inactive; ZTA DNA inh trip: inactive

What do the screens show for `CC(C)CNC(=O)C1(C)CCCN1C(=O)CCc1cccs1` (stereo not given)?
Rpn11 inh: inactive

What do the screens show for `O=C(CSc1nnnn1C1CC1)N1CCN(c2ccccc2F)CC1`?
ZTA counter: inactive; NR3A LBD binder: inactive; Rpn11 inh: inactive; dFosB activator: inactive

What do the screens show for `NS(=O)(=O)c1ccc(-c2ccc(/C=C3\C(=O)Nc4ccccc43)o2)cc1`?
ZTA counter: inactive; TPT1 inhibitor: inactive; EBNA-1 inh: inactive
